Here are results for 56 compounds from PubChem BioAssay AID1645860 (Buhrlage Lab, Dana-Farber Cancer Institute and Novartis …, 2021).

The whole screen tested about 47,000 compounds, of which about 2,500 (5.3%) were called active. No stated cut-off is given here; in the data, active means inhibition above about 30%; inactive means the rest. The sample as a whole holds a higher share of actives than the screen did.

This test deals with Ubiquitin carboxyl-terminal hydrolase 30 (Homo sapiens) (UniProt Q70CQ3). Description: inhibitors of human USP30 deubiquitinase (AID 1645860). Particulars: purified USP30, Ub-rhodamine cleavage fluorescence; at 25 µM; stronger effect = higher value.
Ubiquitin carboxyl-terminal hydrolase 30 (Homo sapiens), sequence (Q70CQ3 whole entry, looked up): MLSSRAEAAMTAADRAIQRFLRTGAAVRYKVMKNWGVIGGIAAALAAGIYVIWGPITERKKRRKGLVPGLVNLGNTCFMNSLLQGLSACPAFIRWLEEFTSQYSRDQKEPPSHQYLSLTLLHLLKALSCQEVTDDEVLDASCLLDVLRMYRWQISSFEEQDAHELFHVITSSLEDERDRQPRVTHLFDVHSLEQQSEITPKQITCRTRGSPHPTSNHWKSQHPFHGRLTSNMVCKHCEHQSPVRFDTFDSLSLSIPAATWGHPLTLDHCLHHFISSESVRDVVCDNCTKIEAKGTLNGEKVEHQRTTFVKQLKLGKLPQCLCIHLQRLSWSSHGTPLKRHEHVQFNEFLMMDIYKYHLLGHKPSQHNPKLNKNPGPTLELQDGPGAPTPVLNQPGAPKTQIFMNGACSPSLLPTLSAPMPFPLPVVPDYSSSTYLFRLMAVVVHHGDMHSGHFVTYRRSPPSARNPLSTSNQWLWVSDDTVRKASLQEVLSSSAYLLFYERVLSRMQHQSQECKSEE
For the compound `O=C(NCCc1ccccc1)c1cc2c(s1)CS(=O)(=O)C2`, the inhibition is -21.6% (inactive).
With `O=C(CSc1ccc2nnc(-c3ccccc3)n2n1)N1CCCc2ccccc21`, the inhibition is 51.5% (active).
The value for `O=C(Nc1ccccc1)c1ccc2c(c1)OCCCO2` was 3.42% (inactive).
Next, `Cc1ccc(Cc2nnc(C(=O)NC(C)c3ccccc3)o2)cc1` (stereo unspecified): -0.465% (inactive); `COc1ccccc1OCCC(=O)Nc1cccc(S(=O)(=O)N(C)C)c1`: 11.1% (inactive).
Take `COc1ccc(-c2noc(C3(c4ccccc4)CCOCC3)n2)cc1`: the inhibition was 32.8% (active).
Consider `Cc1cc(O)c(=O)cc2c1C[C@H]1CC(C)(C)/C=C/C[C@@]3(C)Oc4cc(=O)c(O)cc(C)c4C[C@@H]3C[C@H](O)[C@]1(C)O2`, for which the inhibition is -161% (inactive).
Next, `COc1ccccc1NC(=O)Nc1ccc(CCc2nc3ccccc3[nH]2)cc1`: -27.4% (inactive).
The value for `CN1C(=O)c2ccccc2C(C(=O)N2CCc3ccccc3C2)C1c1cccs1` (stereo unspecified) was 25% (inactive); that for `Cc1ccccc1OCC(=O)Nc1c(C)nc2scc(C)n2c1=O` was 2.51% (inactive); that for `c1ccc(-c2ccc(NCc3ccc4c(c3)OCO4)nn2)cc1` was 33.6% (active).
Next, `O=C(N[C@@H]1C[C@@H](Oc2cccc(F)c2)[C@H](O)[C@H]1N1CCCC1)C1CCOCC1`: -0.94% (inactive); `CSc1nccc(-c2ccc(F)cc2)c1C#N`: 30.3% (active); `O=C(C1CCOCC1)N1CCc2nc3ccccc3n2C(Cc2ccccc2)C1` (stereo unspecified): 8.3% (inactive).
Take `CCOc1ncccc1C(=O)NNC(=O)c1cn(-c2ccccc2)nc1-c1ccccc1`: the inhibition was -0.192% (inactive).
Next, `O=C(CSc1nccn1C1CCCCC1)Nc1ccccc1F`: 24.6% (inactive).
The value for `CCS(=O)(=O)N1CCc2c(nc(C3CCCN3)nc2NC)C1` (stereo unspecified) was -56.6% (inactive).
Regarding `Cn1cc(CCNC(=O)Nc2cc(F)ccc2F)c2cccnc21`, the inhibition is -16.4% (inactive).
The value for `Cc1nnc(NCc2ccc(Cl)cc2)[nH]c1=O` was 26% (inactive).
Next, `O=C(CCCn1c(=O)c2ccccc2n(Cc2ccccc2F)c1=O)NC1CCCC1`: 15.8% (inactive); `COc1cc(NC(=O)C2CCCCC2)c(OC)cc1NC(=O)CCC(=O)N1CCCCC1`: -281% (inactive).
Turning to `CN1CCOc2cc(S(=O)(=O)N(C)Cc3ccccc3)ccc21`, the inhibition is 29.5% (inactive).
Next, `COCCn1c(=O)[nH]c2cc(C(=O)NCCNc3ccc([N+](=O)[O-])cc3C#N)ccc2c1=O`: -7.15% (inactive); `Cc1cc(-c2nnc(SCC(=O)Nc3ccc(Br)c(C)c3)n2N)n[nH]1`: 71.5% (active).
For `O=C1CNC(=O)N1CC(O)Cn1c2ccc(Br)cc2c2cc(Br)ccc21` (stereo unspecified), the inhibition was 6.98% (inactive).
The value for `Cc1cccc(-c2cccc(C3CCCN(C(=O)c4cnccn4)C3)n2)c1` (stereo unspecified) was -38% (inactive).
Next, `OCc1ccccc1-c1cnc2sc(NCCc3ccccn3)nn12`: 16.3% (inactive); `Cc1ccc2c(c1)C(c1ccccc1)N(C(=O)c1ccc(S(=O)(=O)N3CCOCC3)cc1)CC(=O)N2` (stereo unspecified): 32.4% (active).
The value for `Cc1ccc(Cc2nc(CC(=O)Nc3ccc(F)cc3F)n[nH]2)cc1` was -1.22% (inactive); that for `Cc1ccc(C(=O)Nc2nccnc2C(=O)NCc2ccc3c(c2)OCO3)cc1` was -13.1% (inactive); that for `O=C(NCc1cccnc1-c1ccc(F)cc1)C1CCC1` was 21.3% (inactive).
As to `Cc1nc(-c2ccc(C)c(S(=O)(=O)NCc3ccccc3Cl)c2)cs1`, the inhibition was 34.4% (active).
Next, `O=C(Nc1ccc(Cl)cc1)C1C2C=CC3(O2)C1C(=O)N(CCc1ccccc1Cl)C3C(=O)NC1CCCCC1` (stereo unspecified): 29.8% (inactive); `CCCN1CCN(Cc2nc(-c3ccc(N4CCCCCC4)nc3)no2)CC1`: -26.8% (inactive); `CCCCN(c1ccccc1)S(=O)(=O)c1cccc(C(=O)OCC(=O)NCc2ccc3c(c2)OCO3)c1`: 47.1% (active).
The value for `COc1ccc(NC(=O)C(C)c2c(C)n[nH]c2C)cc1` (stereo unspecified) was 23.5% (inactive).
For the compound `O=C(O)/C(=C\c1ccc(Br)cc1)NC(=O)c1ccco1`, the inhibition is -0.242% (inactive).
Next, `COc1ccccc1-n1ccnc(NC(=O)c2cccc(F)c2)c1=O`: 11% (inactive); `Cc1ccc(NC(=O)CCOc2ccccc2)cc1S(=O)(=O)Nc1ccccc1Cl`: 30.4% (active); `COc1ccc2ccccc2c1S(=O)N1CCN(c2ccccc2F)CC1` (stereo unspecified): 1.36% (inactive).
The value for `CNC(=O)N1CCC(n2c(C)nc(C(=O)Nc3cccc(OC)c3)c2C)CC1` was 2.54% (inactive).
The value for `Cc1cccc2c1N(C(=O)Nc1ccc(OCc3ccccc3)cc1)CCC2` was 16.1% (inactive); that for `O=c1c(S(=O)(=O)c2cc(F)cc(F)c2)c[nH]c2ccc(F)cc12` was -13.9% (inactive); that for `Clc1ccc(C2NC3=NCN(Cc4ccco4)CN3c3nc4ccccc4n32)cc1` (stereo unspecified) was 36.4% (active).
As for `N#Cc1ccc(NC(=O)Nc2cccn(Cc3ccccc3F)c2=O)cc1`, the inhibition is 11.4% (inactive).
Next, `CCc1ccc(-n2c(=O)c3ccccc3n(CC(=O)NCCC3=CCCCC3)c2=O)cc1`: 41% (active); `COCCCNC(=O)[C@H](Cc1ccccc1)NC(=O)N1CCn2c1nc1ccccc12`: 1.89% (inactive).
Next, `COc1ccccc1N(CC(=O)NCc1cccnc1)S(=O)(=O)c1ccc(C)cc1`: -6.24% (inactive); `CCc1ccc(NC(=O)N2CCC3(CC2)COc2ccccc2S(=O)(=O)N(C)C3)cc1`: -0.131% (inactive); `COc1ccc(CCNC(=O)[C@@H](NC(=O)[C@@H]2Cc3c([nH]c4ccccc34)C3c4ccccc4C(=O)N32)C(C)C)cc1` (stereo partly specified): -104% (inactive).
Next, `Cc1nc2cc(C(=O)NCc3ccccn3)ccc2n1-c1cccc(F)c1`: 0.251% (inactive); `COCc1ccc(C(=O)N2CCC3(CC2)CNC(=O)c2ccccc2O3)cc1`: 14.1% (inactive); `CCN1CCc2nc(-c3ccccc3)n(CC(=O)Nc3cccc(Cl)c3C)c(=O)c2C1`: -97% (inactive).
As for `O=C(COC(=O)c1ccc2[nH]c3c(c2c1)CCCC3)Nc1ccc(N2CCOCC2)cc1`, the inhibition was -55.7% (inactive).
As to `Cc1noc(C)c1CC(=O)N1CCN(S(=O)(=O)c2ccc(C3CCCCC3)cc2)CC1`, the inhibition is 29.4% (inactive).
Take `COc1cc2[nH]c(=O)n(Cc3ccc(C(=O)N4CCN(c5ccccn5)CC4)cc3)c(=O)c2cc1OC`: the inhibition is 9.66% (inactive).
